# Laboratory results taken from PubChem BioAssay (NCI).
# Compounds without any hit were thinned out: in the full panel of roughly 83,000, 20% have a hit.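 The endpoint reported here, percent growth, reads 100 for growth as untreated, 0 for no net growth and -100 for all cells dead.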 A number with no mark means an inactive call. Activity calls are given as the source filed them. The calls were made as follows: active = growth percent below 10; inactive = the rest.
# Legend:
# Test in all cases: NCI-60 one-dose screen, 48 h (100 = growth as untreated, 0 = no growth, -100 = all killed)
# Details in all cases: 10 µM
# NCI-H23 lung = tested on: NCI-H23 lung
# NCI-H226 lung = tested on: NCI-H226 lung
# NCI-H322M lung = tested on: NCI-H322M lung
# HOP-62 NSCLC = tested on: HOP-62 NSCLC
# NCI-H460 lung = tested on: NCI-H460 lung
# HOP-92 NSCLC = tested on: HOP-92 NSCLC
# NCI-H522 lung = tested on: NCI-H522 lung
# A549/ATCC NSCLC = tested on: A549/ATCC NSCLC
# 786-0 renal = tested on: 786-0 renal
# COLO 205 colon = tested on: COLO 205 colon
# DU-145 prostate = tested on: DU-145 prostate
# K-562 leukemia = tested on: K-562 leukemia
# MALME-3M melanoma = tested on: MALME-3M melanoma
# MDA-MB-231 breast = tested on: MDA-MB-231 breast
# RXF 393 renal = tested on: RXF 393 renal
# SF-268 CNS = tested on: SF-268 CNS
# SF-295 CNS = tested on: SF-295 CNS
# SF-539 CNS = tested on: SF-539 CNS
# UACC-257 melanoma = tested on: UACC-257 melanoma
# M14 melanoma = tested on: M14 melanoma
Structure (SMILES),growth (NCI-H23 lung),growth (NCI-H226 lung),growth (NCI-H322M lung),growth (HOP-62 NSCLC),growth (NCI-H460 lung),growth (HOP-92 NSCLC),growth (NCI-H522 lung),growth (A549/ATCC NSCLC),growth (786-0 renal),growth (COLO 205 colon),growth (DU-145 prostate),growth (K-562 leukemia),growth (MALME-3M melanoma),growth (MDA-MB-231 breast),growth (RXF 393 renal) [%],growth (SF-268 CNS),growth (SF-295 CNS),growth (SF-539 CNS),growth (UACC-257 melanoma),growth (M14 melanoma)
O=C(N/N=C/c1ccc(-c2cccc([N+](=O)[O-])c2)o1)c1[nH]c2ccc(Br)cc2c1-c1ccccc1,17.6%,16.2%,54%,38.7%,9.61% (active),55.7%,-48.4% (active),0.801% (active),5.31% (active),-65.4% (active),6.18% (active),4.74% (active),39%,6.8% (active),26.4,36%,-15.3% (active),-49.8% (active),41.9%,10.4%
CC(=O)NNc1ccc2nnc(-c3ccc(Br)cc3)n2n1,91.5%,87.8%,107%,82.5%,106%,103%,85.3%,95.9%,86.3%,109%,103%,95.5%,107%,94%,68.5,102%,96.1%,90.2%,105%,98.2%
CCN1CCN(Cc2ccc(NC(=O)c3cccc(-n4cc(-c5ccc(NC(C)=O)nc5)nn4)c3)cc2C(F)(F)F)CC1,93%,99.9%,125%,121%,100%,72.6%,74.7%,96.4%,58.5%,57.3%,104%,-28.4% (active),53.1%,75.8%,102,123%,93.1%,73.1%,87%,78.3%
O=c1c2ccccc2nc(COc2ccccc2)n1/N=C/c1ccc(N2CCOCC2)cc1,59.2%,37.9%,66.6%,18.4%,66.2%,-1.3% (active),33.6%,73.7%,45.5%,80.8%,77.5%,103%,56.8%,26%,,26.4%,69.8%,34.1%,95.7%,93.9%
COc1cc(/C=C/C(=O)c2ccc(NC(=O)CN3C(=O)NC(C)(c4ccccc4)C3=O)cc2)cc(OC)c1OC (stereo unspecified),15.6%,1.44% (active),56.5%,33.3%,2.48% (active),85%,32.8%,18.5%,27.5%,11.9%,12.4%,16%,69.5%,26.5%,,23%,46.7%,-50.4% (active),52.6%,46.8%
Cc1ccc(/C=C/C(=O)c2ccc(NC(=O)CSc3nnc(-c4c[nH]c5ccccc45)n3-c3ccccc3)cc2)cc1,74.3%,80.7%,92.8%,95.8%,84.6%,92%,81.7%,95.9%,109%,102%,93%,64.1%,93.9%,83.7%,,82.2%,92.4%,7.12% (active),111%,82.1%
Cc1ccn2c(C(=O)c3ccccc3)cc(-c3cc(-c4ccc(N(C)C)cc4)c(C#N)c(N)n3)c2c1,46.1%,16.7%,75.1%,53.1%,56%,23.6%,79.4%,45.9%,21%,66.2%,56.4%,70.9%,63.6%,25.7%,,61.2%,69.3%,-62.1% (active),85.7%,81.3%
Cc1ccn2c(C(=O)c3ccc(Br)cc3)cc(-c3cc(-c4ccc(N(C)C)cc4)c(C#N)c(N)n3)c2c1,27.6%,60.5%,41%,78.8%,54.4%,31.2%,45.3%,70.2%,40.9%,47.5%,56.2%,68.7%,-1.54% (active),39.5%,,68%,68.1%,24.2%,79.7%,57.7%
[2H]C([2H])([2H])Oc1ccc2ncc(C#Cc3cncc(C(=O)Nc4ccc(CN5CCN(C)CC5)c(C(F)(F)F)c4)c3)n2n1,-80.5% (active),-65.8% (active),-98.9% (active),-41% (active),2.44% (active),-66.6% (active),-40.4% (active),-33% (active),-28.6% (active),-62.2% (active),-98.8% (active),1.31% (active),-81.1% (active),-90.5% (active),,-42.8% (active),-77% (active),-90.2% (active),-65.9% (active),-61.9% (active)
COc1ccc(-c2nc(Nc3ccccc3S(N)(=O)=O)c3ccccc3n2)cc1,-0.0975% (active),-43% (active),35.1%,77.7%,-24.9% (active),4.23% (active),59.7%,-2.67% (active),-16.5% (active),75.9%,7.82% (active),34.1%,-7.51% (active),-33.6% (active),,22.5%,61.3%,-4.27% (active),91.2%,75.8%
CN1CCO/C1=C(/NC(=O)c1ccc(Cl)cc1)[P+](c1ccccc1)(c1ccccc1)c1ccccc1,84.5%,89.3%,96.6%,95%,94.1%,60.9%,58.4%,102%,103%,68.9%,95.2%,50.3%,69.2%,61.8%,,97%,80.2%,94.5%,62.4%,88.5%
COc1ccc(C(=O)/C=C/c2cc(F)cc(C(F)(F)F)c2)cc1S(N)(=O)=O,-74.8% (active),-29.3% (active),-3.66% (active),-47.4% (active),-25.3% (active),-9.39% (active),-79.6% (active),3.37% (active),-81% (active),-53.1% (active),14.1%,5.44% (active),-64.2% (active),-90.5% (active),,20.8%,-47.5% (active),-77.8% (active),-9.77% (active),-68.4% (active)
